This is a sample that favours compounds with a hit; in the whole collection about 1.3% have one here.
AmpC inh detg: AmpC beta-lactamase inhibition with detergent present; P00811; hit rate 0.041% among 370,000; Potency, µM (top dose mostly 114 µM), usual class: inhibitors; AmpC hydrolysis of nitrocefin, absorbance 480 nm, 0.01% Triton; AID 485294; note: nearly all actives have a fitted effect of over 25% in size
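20 mM phosphate pH 7.0 + 0.01% (detergent screen) or 0.0001% Triton X-100; 5.3 nM AmpC reagent; cpd preinc 15 min RT; nitrocefin (800 uM stock) to start; A480 q20 s × 4 min; Activity was normalised to no-enzyme and no-compound control wells.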
AmpC no deterg: blocks E. coli AmpC beta-lactamase in detergent-free assay | AmpC nitrocefin hydrolysis, absorbance 480 nm, 0.0001% Triton | Potency, µM (titrated, usually from 57.1 µM), usual class: inhibitors | hit rate 0.52% among 330,000; note: nearly all actives have a fitted effect of over 20% in size
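20 mM phosphate pH 7.0 + 0.01% (detergent screen) or 0.0001% Triton X-100; 5.3 nM AmpC reagent; cpd preinc 15 min RT; nitrocefin (800 uM stock) to start; A480 q20 s × 4 min; Activity was normalised to no-enzyme and no-compound control wells.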
AMA1 RON2 block: AMA1-RON2 (P. falciparum) interaction inhibition; Potency, µM (top dose mostly 58.2 µM), actives largely listed as inhibitors; hit rate 0.2% among 360,000; AlphaScreen AMA1-biotinylated RON2 peptide binding; AID 720542; note: nearly all actives have a fitted effect of over 45% in size
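AMA1 (3D7) with his tag at 25 nM final met compounds first, then biotinylated RON2 peptide at 25 nM; detection used donor plus acceptor beads, 10 µg/mL apiece, read by AlphaScreen after 30 min at room temperature.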
Giardia FBPA inh: Giardia lamblia aldolase inhibition | A8B2U2 | purified Giardia FBPA | Potency, µM (doses to about 59.6 µM), usual class: inhibitors | hit rate 0.71% among 290,000 | AID 2451; note: nearly all actives have a fitted effect of over 55% in size
Target sequence (A8B2U2 whole entry, looked up): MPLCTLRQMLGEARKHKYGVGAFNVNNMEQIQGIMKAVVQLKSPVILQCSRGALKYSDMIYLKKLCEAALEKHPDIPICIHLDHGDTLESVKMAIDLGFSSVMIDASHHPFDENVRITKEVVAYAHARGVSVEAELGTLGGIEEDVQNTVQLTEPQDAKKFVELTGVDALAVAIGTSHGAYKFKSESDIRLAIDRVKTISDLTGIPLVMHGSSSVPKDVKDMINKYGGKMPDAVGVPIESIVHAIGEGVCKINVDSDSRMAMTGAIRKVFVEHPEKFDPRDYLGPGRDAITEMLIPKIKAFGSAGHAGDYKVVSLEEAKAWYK
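Giardia FBPA (40 nM reagent) was preincubated 10 min at RT with compound (up to 57.5 uM final), then substrate plus GAPDH/TPI/NAD/arsenate coupling system with diaphorase/resazurin was added; resorufin fluorescence (525/598 nm) was read after 20 min.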
LmPK inhibitor: inhibitors of Leishmania mexicana pyruvate kinase; Q27686; purified LmPK, Kinase-Glo ATP luminescence, 1 h; Potency, µM (series often up to 57.5 µM), most hits filed as inhibitors; hit rate 0.37% among 290,000
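ATP generated from ADP (0.1 mM) and PEP (0.5 mM) by 0.1 nM LmPK over 1 h at room temperature (pH 7.2 imidazole buffer) was detected by coupled luciferase luminescence. Values were normalized to uninhibited and no-enzyme wells.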
Each line names hits and unclear results; the compound was inactive in the other large screens. Calls come from the whole dose curve; as a rule, active = well fitted curve in the direction sought with a large enough effect; inconclusive = small, poorly fitted or top-dose-only effect, or another doubt; inactive = no such curve, though single readings can be large; an effect the other way counts as inactive or inconclusive.

COc1ccccc1/C=N/Nc1nccnc1Cl	LmPK inhibitor 15.8µM
CC1(C(=O)NCc2ccccc2)CN(S(C)(=O)=O)CC(=O)N1Cc1cccc(C(F)(F)F)c1 (configuration not stated)	none (no result: AmpC inh detg, AmpC no deterg, Giardia FBPA inh, LmPK inhibitor)
CN1CC(C(=O)c2ccc(Cl)cc2)C(c2ccc(N(C)C)cc2)C1 (configuration not stated)	AMA1 RON2 block inconclusive
Cc1ccc(-c2nc(-c3ccccn3)no2)cc1Cl	LmPK inhibitor 14µM
c1ccc(CNc2ccc3ccccc3n2)nc1	LmPK inhibitor 18µM
CCc1nc2ccc(C(=O)Nc3ccc(OC)c(OC)c3)cn2c1N(C)Cc1ccc(N(C)C)cc1	AMA1 RON2 block 32µM (no result: AmpC inh detg, AmpC no deterg, Giardia FBPA inh, LmPK inhibitor)
Cc1ccc(S(=O)(=O)NCCSc2nnnn2-c2ccc(C(N)=O)cc2)cc1	AmpC inh detg inconclusive, AmpC no deterg 10µM
COc1ccc2oc(C(=O)N(Cc3ccco3)Cc3cccs3)c(C)c2c1	AmpC no deterg 32µM (no result: Giardia FBPA inh, LmPK inhibitor)
CCCC/C(C)=N/NC(=O)CN(c1ccc(Br)cc1)S(=O)(=O)c1ccccc1	none
Oc1c(N=Nc2ccccn2)ccc2ccccc12	AMA1 RON2 block inconclusive, LmPK inhibitor 12.6µM
Cc1ccc(-n2ncc(C(=O)Nc3ccc4c(c3)OCO4)c2C2CCN(C(=O)OC(C)(C)C)CC2)c(C)c1	none (no result: AmpC no deterg, AMA1 RON2 block, Giardia FBPA inh, LmPK inhibitor)
CN1OC[C@@H]2CN(Cc3ccc4c(c3)OCO4)[C@H](c3ccc(N4CCCCC4)cc3)C[C@@H]21	AMA1 RON2 block 14µM (no result: AmpC inh detg, AmpC no deterg, Giardia FBPA inh, LmPK inhibitor)
CN1CCC(N2CCN(C3CN(Cc4ccc(F)cc4)S(=O)(=O)C3)CC2)CC1 (configuration not stated)	none (no result: AmpC inh detg, AmpC no deterg, Giardia FBPA inh, LmPK inhibitor)
CCOC(=O)Cn1c(=O)oc2cc(S(=O)(=O)N3CCn4c3nc3ccccc34)ccc21	AmpC no deterg 22.4µM
O=C(Nc1nc2ccccc2[nH]1)c1cc(F)cc(F)c1	none
CCc1nnc(NC(=O)CSc2nnc3ncccn23)s1	AmpC no deterg 0.316µM
Cc1ccc2nc(-c3cccnc3)oc2c1	AMA1 RON2 block inconclusive, LmPK inhibitor inconclusive
O=C(Nc1nc2ccccc2[nH]1)c1ccc(F)cc1	AmpC inh detg inconclusive, LmPK inhibitor 12.6µM
Cc1cnc(NC(=O)CSc2nnc3ncccn23)s1	none
COc1cccc(/C=N/Nc2ncccc2[N+](=O)[O-])c1OC	LmPK inhibitor 14.1µM
COc1ccc(C(c2c(C)[nH]n(C(N)=S)c2=O)C(C#N)C#N)cc1 (configuration not stated)	none
CN(C(=O)CSc1nc2c(c(=O)[nH]1)CCCC2)c1ccccc1	none (no result: AmpC no deterg, AMA1 RON2 block, Giardia FBPA inh, LmPK inhibitor)
Cc1ccccc1-c1noc(-c2ccc(O)cc2)n1	LmPK inhibitor 14µM
O=C(Nc1nc2ccccc2s1)C1CCN(S(=O)(=O)c2cc([N+](=O)[O-])ccc2Cl)CC1	AmpC no deterg 7.9µM
COc1ccc(NC(C)=O)cc1S(=O)(=O)N1CCN(Cc2cccs2)CC1	none (no result: Giardia FBPA inh, LmPK inhibitor)
CCN(c1ccccc1)S(=O)(=O)c1ccc(C(=O)Nc2nnc(-c3ccco3)o2)cc1	none
O=C(O)c1ccc(N=Nc2c(O)ccc3ncccc23)cc1	AMA1 RON2 block 6.3µM, Giardia FBPA inh inconclusive
COc1ccc2ccccc2c1/C=N\NC(=O)c1ccc(C)s1	AmpC no deterg 11.2µM (no result: Giardia FBPA inh)
COC(=O)c1c(NC(=O)CN2C(=O)NC3(CCc4ccccc4C3)C2=O)sc2c1CCCCC2 (configuration not stated)	AmpC no deterg 3.5µM
COCCN(CCOC)S(=O)(=O)c1ccc(C(=O)Nc2nnc(C3CC3)o2)cc1	none
CC1CN(CCOc2ccccc2C(C)C)CC(C)O1 (configuration not stated)	AMA1 RON2 block 20µM, Giardia FBPA inh inconclusive
CCNC(=O)C1(C)CCCN(C(=O)C2(c3ccc(Cl)cc3)CCCC2)C1 (configuration not stated)	none (no result: AmpC inh detg, AmpC no deterg, Giardia FBPA inh, LmPK inhibitor)
C/C(=N\Nc1nnc(C)c(=O)[nH]1)C(=O)O	Giardia FBPA inh 3.54µM
Cc1cccc(C)c1NC(=O)COC(=O)c1c2c(nc3ccccc13)/C(=C\c1ccc3c(c1)OCO3)CCC2	AmpC no deterg 28µM
COc1ccc(C2CC(c3cccc(Cl)c3)n3nc(N)nc3N2)cc1 (configuration not stated)	AmpC inh detg inconclusive, AmpC no deterg 0.89µM
Nc1ccc2nc(CCCCCCc3nc4ccc(N)cc4[nH]3)[nH]c2c1	AMA1 RON2 block inconclusive
NC(=O)NC(=O)CC1S/C(=N/N=C/c2ccccc2)NC1=O (configuration not stated)	none
Cc1ccc(S(=O)(=O)N(C)c2ccc(OCC(=O)Nc3nc(-c4ccccc4)cs3)cc2)cc1	AmpC no deterg 2µM

Assay outcomes: PubChem BioAssay, National Center for Advancing Translational Sciences (NCATS)
